Source: PubChem BioAssay (Tox21)
Inconclusive results are not listed. Entries that show only a call come without a potency. Activity calls are given as the source filed them. Calls come from the whole dose curve; as a rule, active = well fitted cell-killing curve with a large enough effect in the repeat runs; inconclusive = weak or mixed curves, or effect the other way; inactive = flat fitted curve, though single readings scatter.

Experiment: qHTS assay to identify small molecule antagonists of the androgen receptor (AR) signaling pathway using the MDA cell line in the presence of 0.5 nM R1881 - cell viability counter screen (AID 1259242); note: nearly all actives have a fitted effect of over 45% in size
Conditions: MDA-kb2 viability, CellTiter-Fluor protease fluorescence, 16 h; series mostly up to 92.4 µM
From the text: U.S. Tox21 Program National Center for Advancing Translational Sciences [NCATS] NIH Chemical Genomics Center [NCGC] U.S. Environmental Protection Agency [EPA] National Institutes of Environmental Health Sciences [NIEHS] National Toxicology Program [NTP] U.S. Food and Drug Administration [FDA] Tox21 Assay Overview: Androgen receptor (AR) is an important member of the nuclear receptor family. Its signaling plays a critical role in AR-dependent prostate cancer and other androgen related diseases. Considerable attention has been given in the past decades to develop methods to study and screen for the environmental chemicals that have the potential to interfere with metabolic homeostasis, reproduction, developmental and behavioral functions. Therefore AR binding assay for screening androgen antagonists can be used to identify potential endocrine disruptors. MDA-kb2 cells (from ATCC, deposited by Wilson et al.) were used to screen for AR inhibitors against Tox21 compound libraries. These cells are human breast carcinoma cells that were stably transfected with a luciferase reporter gene under control of the MMTV promoter that contains response elements for both androgen receptor (AR) and glucocorticoid receptor (GR). The current screening for identification of AR inhibitors against Tox21 libraries used lower concentration of (0.5 nM) R1881 as a stimulator. The cytotoxicity of the Tox21 compound libraries against MDA-kb2 cell line was tested by measuring live-cell protease activity using CellTiter-Fluor assay in the same wells.
Tox21 Assay Protocol Summary: MDA-kb2 cells (cells cultured without CO2) were dispensed at 3,000 cells/well in 4 uL of culture medium into white wall/solid-bottom 1536-well plates (Corning Life Sciences, Corning, NY) using a Multidrop Combi (ThermoFisher Scientific, Waltham, MA) dispenser. After the assay plates were incubated at a 37C and 0% CO2 for 5 hr, 23 nL of compounds dissolved in DMSO, positive controls or DMSO only was transferred to the assay plate by a Pintool station (Kalypsys, San Diego, CA). The transfer of compounds was followed by the addition of 1 uL of 0.5 nM (final concentration) agonist (R1881)/culture medium using a Flying Reagent Dispenser (FRD, Aurora Discovery, San Diego, CA). The plates were incubated at 37C and 0% CO2 for 16 hr. For cytotoxicity assay, 1 uL of CellTiter-Fluor reagent (Promega Corporation, Madison, WI) was added to each well using the FRD and after 30 min incubation at 37C and 0% CO2, The fluorescence intensity was measured using ViewLux plate reader (PerkinElmer, Shelton, CT).

| SMILES | Potency | viability change, negative = cytotoxic |
| --- | --- | --- |
| Cn1c(NCCN(CCO)CCCc2ccc([N+](=O)[O-])cc2)cc(=O)n(C)c1=O | inactive |  |
| Nc1nc(CC(=O)O)cs1 | inactive |  |
| ClC(Cl)(Cl)c1ccc(C(Cl)(Cl)Cl)cc1 | inactive |  |
| CC(C)(C)c1cc(CCC(=O)OCC(COC(=O)CCc2cc(C(C)(C)C)c(O)c(C(C)(C)C)c2)(COC(=O)CCc2cc(C(C)(C)C)c(O)c(C(C)(C)C)c2)COC(=O)CCc2cc(C(C)(C)C)c(O)c(C(C)(C)C)c2)cc(C(C)(C)C)c1O | inactive |  |
| CC(=O)/C=C/C1C(C)=CCCC1(C)C (stereo not given) | inactive |  |
| O=C1Nc2cc(Cl)ccc2Oc2ccccc21 | inactive |  |
| CCCCOC(O)CC (stereo not given) | inactive |  |
| O=S1(=O)c2cccc3cccc(c23)N1CCCN1CCN(c2ccc(F)cc2)CC1 | inactive |  |
| O=C(O)COC(=O)Cc1ccccc1Nc1c(Cl)cccc1Cl | inactive |  |
| CCCCCc1ccc(N)cc1 | inactive |  |
| Cc1ccccn1 | inactive |  |
| CC(C(=O)O)c1ccc(C(=O)c2ccccc2)s1 (stereo not given) | inactive |  |
| CC(C)(Oc1ccc(Cl)cc1)C(=O)OCCCOC(=O)C(C)(C)Oc1ccc(Cl)cc1 | inactive |  |
| N[C@H]1C(O)O[C@H](CO)[C@H](O)[C@@H]1O (stereo not given in full) | inactive |  |
| CCCCCOC(=O)COc1cc(N2C(=O)C3=C(CCCC3)C2=O)c(F)cc1Cl | inactive |  |
| Cc1cccc(OCCOc2cccc(C)c2)c1 | inactive |  |
| CN1CCC[C@@H]1c1cccnc1 | inactive |  |
| O=C(NN1CCCC1)NS(=O)(=O)c1ccc(Cl)cc1 | inactive |  |
| Cc1cc(CC(=O)O)c(C)n1-c1ccc(Cl)cc1 | inactive |  |
| NCCCN(CCO)CCO | inactive |  |

| SMILES | Potency | viability change, negative = cytotoxic |
| --- | --- | --- |
| CC(=O)OC/C=C/c1ccccc1 | inactive |  |
| C[Si](C)O[Si](C)(C)O[Si](C)(C)O[Si](C)C | inactive |  |
| SC1CCCC1 | inactive |  |
| CCOc1nc2cccc(C(=O)O)c2n1Cc1ccc(-c2ccccc2-c2nn[nH]n2)cc1 | inactive |  |
| CCN(CCO)CCCC(C)Nc1ccnc2cc(Cl)ccc12 (stereo not given) |  | -0.563% [at 8.39 µM] (inactive) |
| CCCCCC(CO)CCC (stereo not given) | inactive |  |
| O=CNc1ccccc1 | inactive |  |
| CN(C)CCCNCCCN | inactive |  |
| Nc1ccc(C(=O)Nc2ccccc2N)cc1 | inactive |  |
| CC(C)c1ccc2c(C(C)C)cc(C(C)C)c(S(=O)(=O)O)c2c1 | inactive |  |
| OCCC1CCCCN1 (stereo not given) | inactive |  |
| CCCCc1cc2ccccc2c(OCCN(C)C)n1 | inactive |  |
| CC1(C)CCC(C)(C)c2cc(NC(=O)c3ccc(C(=O)O)cc3)ccc21 | inactive |  |
| Cc1cccc(Oc2ccccc2)c1 | inactive |  |
| O=C(O)c1cccc(N(Cc2cccnc2)c2ccc(OC(F)F)c(OC(F)F)c2)c1 | inactive |  |
| CC(C)(C)c1ccc(S)cc1 | inactive |  |
| CCN(CC)C(C)=O | inactive |  |
| CC(=O)NCCCS(=O)(=O)O | inactive |  |
| O=C1c2cccc(O)c2C(=O)c2c(O)cc(CO)cc21 | inactive |  |
| O=C(O)c1cn(C2CC2)c2cc(Cl)c(F)cc2c1=O | inactive |  |
